Data on 44 molecules can be found in PubChem BioAssay.

Experiment [1] addresses Tumor necrosis factor receptor superfamily member 10B (Homo sapiens) (UniProt O14763). As to the kind of experiment: caspase-8 TRAIL sensitization, hit retest, confirmation, cell-based, NB7+caspase-8, with/without TRAIL, luminescence panel (AID 651596). The conditions noted are these: NB7 neuroblastoma + caspase-8, TRAIL sensitization, luminescence viability, with TRAIL, mean of runs, at 10 µM, stronger effect = higher value.

Assay in experiment [2]: as above
The conditions noted are these: NB7 neuroblastoma + caspase-8, without TRAIL, luminescence viability, without TRAIL, mean of runs, at 10 µM.

Tumor necrosis factor receptor superfamily member 10B (Homo sapiens), sequence (O14763 whole entry, looked up): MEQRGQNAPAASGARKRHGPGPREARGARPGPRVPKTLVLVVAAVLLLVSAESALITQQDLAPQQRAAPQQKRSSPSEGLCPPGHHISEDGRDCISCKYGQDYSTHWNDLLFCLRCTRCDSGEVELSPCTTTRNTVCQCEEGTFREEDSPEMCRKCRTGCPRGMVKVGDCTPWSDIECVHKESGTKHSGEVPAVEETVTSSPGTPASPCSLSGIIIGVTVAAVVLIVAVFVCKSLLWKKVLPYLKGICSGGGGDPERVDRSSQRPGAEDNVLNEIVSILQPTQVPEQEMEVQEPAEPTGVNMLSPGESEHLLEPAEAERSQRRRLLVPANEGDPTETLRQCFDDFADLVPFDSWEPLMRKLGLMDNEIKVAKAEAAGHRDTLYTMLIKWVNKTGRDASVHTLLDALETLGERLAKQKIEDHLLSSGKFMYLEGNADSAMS

Turning to `O=C(Nc1ccc2nc3n(c(=O)c2c1)CCCCC3)c1c(F)ccc([N+](=O)[O-])c1F`, the results for the activity in experiment [1] and in experiment [2] were 72.9% and 52.3%, respectively.

With `Cc1csc(N/N=C/c2ccccn2)n1`, the activity was found to be 59.2% in experiment [1] and 69.7% in experiment [2].

`COc1ccc2nc(-c3ccccn3)ccc2c1`: the results for the activity in experiment [1] and in experiment [2] were 82.1% and 77.5%, respectively.

As for `COc1ccc(-c2cn3ccccc3n2)cc1[N+](=O)[O-]`, the activity turned out to be 50.9% in experiment [1] and 53% in experiment [2].

Consider `Cc1ccc(-c2csc(NC(=O)CSc3nnc4c(n3)[nH]c3ccccc34)n2)cc1`, for which the figures for the activity in experiment [1] and in experiment [2] were 42.5% and 24.3%, respectively.

Consider `Cc1ccc(C2=Nc3ccccc3N=C(C(Cl)Cl)C2)cc1`, for which the activity in experiment [1] was 7.3%; in experiment [2], 6.45%.

With `Cc1cccc(C(=O)Nc2ccc(C(=O)Nc3ccc(O)cc3)cc2)c1`, the activity came to 79.9% in experiment [1] and 89.1% in experiment [2].

`O=C(Nc1cccc(O)c1)c1noc2c1CCCCC2`: the activity in experiment [1] turned out to be 66.2%; in experiment [2] it was 61%.

Take `CN1/C(=C\C(=O)c2cccs2)Sc2ccccc21`: the activity in experiment [1] is 63%; in experiment [2], 61%.

`NC(Cc1ccc(C(F)(F)F)cc1)c1csc(Nc2nncc3ccccc23)n1` (stereo not drawn): the activity in experiment [1] came to 38.8%; in experiment [2], 89.1%.

In the case of `CC(C)c1ccc(C(=O)NC2=NCCS2)cc1`, the activity in experiment [1] was 63.5%; in experiment [2] it was 67.1%.

In the case of `Cc1ccc(Cn2ncc(Cl)c(Cl)c2=O)cc1`, the activity came out at 97.2% in experiment [1] and 99.3% in experiment [2].

As to `CCN(CC)CCn1c2c(c(SCC(=O)Nc3nc4ccc(C)cc4s3)nc1=O)CCC2`, the activity in experiment [1] came to 28%; in experiment [2], 21.6%.

With `O=C(Nc1nc2c(s1)CCCC2)c1cccs1`, the activity is 71.3% in experiment [1] and 82.1% in experiment [2].

For the molecule `CC[C@@H](C)[C@H](CNC)NC[C@@H](Cc1cccc2ccccc12)NCCc1cccc(C(F)(F)F)c1`, the activity in experiment [1] came out at 86.9%; in experiment [2], 97.8%.

Regarding `O=C(Nc1ccc2c(c1)CCC2)c1ccc(F)cc1`, the activity in experiment [1] came to 49.5%; in experiment [2], 44.1%.

`O=C(Nc1ccc2c(c1)nc1n2CCSC1)c1ccco1`: the activity was 77.4% in experiment [1] and 75.2% in experiment [2].

On to `N#Cc1cccnc1N1CCN(C(=O)c2cccc3c2C(=O)c2ccc(Cl)cc2S3(=O)=O)CC1`, for which the activity in experiment [1] is 98.4%; in experiment [2] it was 97.4%.

With `Cc1cc(C)c2c(N)c(C(=O)Nc3nccs3)sc2n1`, the values for the activity in experiment [1] and in experiment [2] were 89.5% and 87.2%, respectively.

Consider `O=C(NCCc1ccccc1)C(c1cccs1)N(C(=O)CCl)c1ccc(Cl)cc1` (stereo not drawn), for which the activity in experiment [1] and in experiment [2] was 99.5% in each case.

For the molecule `CCn1cc(-c2cc(C(=O)O)c3ccccc3n2)cn1`, the activity in experiment [1] is 65%; in experiment [2], 58.2%.

As for `CCOc1ccc(/C=N/Nc2ccccn2)cc1`, the activity in experiment [1] was 53.4%; in experiment [2], 41.2%.

As to `O=C(Nc1ccc(N2CCN(C(=O)c3cccs3)CC2)cc1)c1ccc([N+](=O)[O-])o1`, the activity in experiment [1] came to 86.7%; in experiment [2], 99.8%.

For the molecule `COc1ccc(-c2cc3nc4n(c(=O)c3s2)CCC4)cc1`, the activity in experiment [1] came to 71.1%; in experiment [2], 70.4%.

Consider `COC(=O)c1ccc(N/C=C/C(=O)c2ccccc2)cc1`, for which the figures for the activity in experiment [1] and in experiment [2] were 61.3% and 80.2%, respectively.

Consider `Cc1ccc(C(=O)N/N=C\c2cccc(OC(=O)c3cccc(F)c3)c2)cn1`, for which the activity was determined as 37.2% in experiment [1] and 36.8% in experiment [2].

`COc1ccc2sc(N(CCCN(C)C)C(=O)c3ccc(S(=O)(=O)N4CCc5ccccc5C4)cc3)nc2c1`: the activity in experiment [1] is 82.4%; in experiment [2], 69.3%.

For `COC(=O)c1ccccc1NC(=O)c1cc(-c2ccc(O)cc2)on1`, the values for the activity in experiment [1] and in experiment [2] were 15.1% and 27.9%, respectively.

Regarding `CC(=O)Oc1ccc(/C=N\NC(=O)c2cc3c(ccc4ccccc43)o2)cc1`, the figures for the activity in experiment [1] and in experiment [2] were 64.6% and 67.7%, respectively.

For the molecule `CCOC(=O)CSc1nc2cc(OC)ccc2cc1C#N`, the activity worked out at 74.7% in experiment [1] and 80.4% in experiment [2].

In the case of `COc1cccc(-n2c(SCC(=O)N3CCCCC3)nc3c([nH]c4ccccc43)c2=O)c1`, the activity turned out to be 28.7% in experiment [1] and 19.4% in experiment [2].

Take `O=c1c2c(-c3ccccc3)csc2nc2c3ccccc3c(NCCN3CCOCC3)nn12`: the activity in experiment [1] came out at 89.5%; in experiment [2], 90.1%.

As to `FC(F)(F)c1cccc(CC2CN(Cc3ccccc3)Cc3ccccc3N2c2cc(Cl)cc(Cl)c2)c1` (stereo not drawn), the activity in experiment [1] is 1.05%; in experiment [2] it was -5.7%.

`COc1ccc(Cn2c(SCc3ccccc3C)nc3cc(OC)c(OC)cc3c2=N)cc1`: the activity was 72.7% in experiment [1] and 90.9% in experiment [2].

Regarding `Cc1ccc(C(=O)Nc2ccc3c(c2)CCC3)cc1`, the values for the activity in experiment [1] and in experiment [2] were 78.7% and 76.2%, respectively.

For `Cc1ccccc1-c1nnc(SCC(=O)Nc2cccnc2Cl)o1`, the figures for the activity in experiment [1] and in experiment [2] were 68.8% and 61%, respectively.

For the molecule `Cc1ccc(-c2nnc(-c3cccc4ccccc34)o2)cc1`, the results for the activity in experiment [1] and in experiment [2] were 58.2% and 44%, respectively.

Regarding `CCc1ccc(C2=NN(C(=O)OC)C(O)(C(F)(F)F)C2)cc1` (stereo not drawn), the activity in experiment [1] was 45.8%; in experiment [2], 59%.

Take `O=C(Oc1c(CN2CCOCC2)cc(Cl)c2cccnc12)c1ccc(F)cc1`: the activity in experiment [1] was found to be 53.5%; in experiment [2], 56.1%.

With `CCCCn1c(=O)[nH]c(=O)c2c1nc(Cn1ncc(Cl)c(Cl)c1=O)n2CCC`, the figures for the activity in experiment [1] and in experiment [2] were 98.7% and 99%, respectively.

On to `COc1ccc(NC(=O)c2ccc(C)cc2)cc1`, for which the results for the activity in experiment [1] and in experiment [2] were 66.1% and 60.3%, respectively.

`COc1ccc(C(=O)Nc2ccccc2C(=O)N/N=C/c2ccco2)cc1`: the activity in experiment [1] came out at 87.6%; in experiment [2], 59.1%.

In the case of `C/C(=N\NC(=O)c1ccc2c(c1)OCO2)c1ccco1`, the activity worked out at 53.5% in experiment [1] and 57.3% in experiment [2].

As to `Cc1nn(-c2ccccc2)c(/N=C/c2ccc(O)cc2)c1-c1ccccc1`, the figures for the activity in experiment [1] and in experiment [2] were 39.1% and 13.9%, respectively.
